Records with an inconclusive call do not appear. Active and inactive are the calls of the source. Unless noted, the call rests on the fitted dose curve; in most records, active means well fitted curve in the direction sought with a large enough effect; inconclusive means small, poorly fitted or top-dose-only effect, or another doubt; inactive means no such curve, though single readings can be large; an effect the other way counts as inactive or inconclusive.
Target: 3',5'-cyclic-AMP phosphodiesterase 4B (Homo sapiens) (UniProt Q07343)
Assay: qHTS Assay for Inhibitors of PDE-IV (AID 607; active means well fitted activation curve with a large enough effect in the main read-out, with a control signal flat, not every such curve was filed as active; further: % of control where 0% means no effect)
Details: HEK293 ACTOne CNG channel cells, membrane potential fluorescence; series mostly up to 22.9 µM; activation (PDE inhibition): at the top concentration
Method in brief: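 ACTOne HEK293 cells carry a modified cAMP-gated CNG channel and express endogenous PDE4; plated 1000 cells/well, compounds up to 22.9 uM final. Membrane-potential dye fluorescence (ex 535/em 590) was read; parental cells received 10 uM forskolin + 100 uM RO 20-1724.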

3',5'-cyclic-AMP phosphodiesterase 4B (Homo sapiens), sequence (Q07343 whole entry, looked up): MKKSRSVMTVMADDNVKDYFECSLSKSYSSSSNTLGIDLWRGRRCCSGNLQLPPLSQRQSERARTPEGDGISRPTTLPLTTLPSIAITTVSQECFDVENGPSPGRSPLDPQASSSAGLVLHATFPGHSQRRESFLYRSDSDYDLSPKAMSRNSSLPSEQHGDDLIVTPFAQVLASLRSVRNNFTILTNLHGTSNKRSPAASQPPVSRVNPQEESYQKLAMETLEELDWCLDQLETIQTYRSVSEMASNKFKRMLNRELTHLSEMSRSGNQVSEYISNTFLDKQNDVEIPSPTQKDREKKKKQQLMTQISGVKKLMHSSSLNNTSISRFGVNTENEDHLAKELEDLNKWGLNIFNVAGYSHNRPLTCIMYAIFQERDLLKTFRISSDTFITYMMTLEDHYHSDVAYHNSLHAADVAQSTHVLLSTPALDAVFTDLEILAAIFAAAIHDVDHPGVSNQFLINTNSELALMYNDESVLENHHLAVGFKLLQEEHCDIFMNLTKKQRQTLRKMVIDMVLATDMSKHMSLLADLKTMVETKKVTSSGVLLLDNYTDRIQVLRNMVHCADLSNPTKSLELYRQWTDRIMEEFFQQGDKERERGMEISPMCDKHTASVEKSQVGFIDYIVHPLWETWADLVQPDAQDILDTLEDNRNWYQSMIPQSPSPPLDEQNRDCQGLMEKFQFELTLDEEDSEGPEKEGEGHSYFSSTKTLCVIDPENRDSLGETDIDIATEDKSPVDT

Activation (PDE inhibition), inactive:
O=C(Nc1cccc(F)c1)N1CCCC2(CCNCC2)C1 -2.55%, COc1ccc(-n2c(=O)c(-c3ccccc3)nc3cnc(N4CCNCC4)nc32)cc1 -3.77%, Cn1c(=O)c(CCc2ccccc2)nc2cnc(OCc3ccccc3)nc21 27.9%, COc1ccc(-c2nc3cnc(N4CCNCC4)nc3n(-c3ccccc3)c2=O)cc1 14.7%, O=C(c1ccco1)N1CCC[C@@]2(CCN(c3ccncc3)C2)C1 2.9%, COc1ccc(Oc2ncc3nc(-c4ccccc4)c(=O)n(C4CC4)c3n2)cc1 24.1%

Target: Cytochrome P450 3A4 (Homo sapiens) (UniProt P08684)
Assay: qHTS Assay for Inhibitors and Substrates of Cytochrome P450 3A4 (AID 884); further: nearly all actives have a fitted effect of over 50% in size; further: potency means the concentration at half of the fitted maximal effect; on activity change, negative = inhibition: on the % scale 0 is the no-effect control and ±100 the full control effect
Details: recombinant CYP3A4, Luciferin-PPXE luminescence; series mostly up to 57.1 µM; activity change, negative = inhibition: at the top concentration
Method in brief: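 Luminescent readout of luciferin produced by CYP3A4 (20 nM) dealkylation of Luciferin-PPXE, 25 uM (its KM). NADPH-driven reaction ran 60 min at RT after 10 min compound preincubation; data scaled to 57 uM ketoconazole as 100% inhibition.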

Cytochrome P450 3A4 (Homo sapiens), sequence (P08684 whole entry, looked up): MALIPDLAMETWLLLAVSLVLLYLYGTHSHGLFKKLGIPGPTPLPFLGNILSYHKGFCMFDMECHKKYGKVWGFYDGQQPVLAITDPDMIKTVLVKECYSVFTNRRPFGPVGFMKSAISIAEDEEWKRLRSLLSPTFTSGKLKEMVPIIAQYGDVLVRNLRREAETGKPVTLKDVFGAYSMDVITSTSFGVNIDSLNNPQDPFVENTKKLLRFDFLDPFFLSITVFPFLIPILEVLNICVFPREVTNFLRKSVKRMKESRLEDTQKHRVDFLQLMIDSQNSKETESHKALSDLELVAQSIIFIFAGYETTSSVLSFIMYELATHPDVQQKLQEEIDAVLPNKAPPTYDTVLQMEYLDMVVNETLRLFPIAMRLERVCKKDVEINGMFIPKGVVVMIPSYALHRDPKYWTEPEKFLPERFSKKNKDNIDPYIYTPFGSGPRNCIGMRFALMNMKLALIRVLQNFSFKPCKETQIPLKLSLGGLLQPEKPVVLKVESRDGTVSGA

Potency, active:
COCCn1c(=O)c(-c2ccc(Cl)cc2)nc2cnc(OC)nc21 7.94 µM, COc1ccc(CNc2ncnc3ccc(-c4ccccc4OC)cc23)c(OC)c1 2 µM, O=c1cnc2cnc(N3CCNCC3)nc2n1Cc1ccc(F)cc1 7.94 µM, O=C(c1ccco1)N1CCC[C@@]2(CCN(c3ccncc3)C2)C1 1.26 µM

Activity change, negative = inhibition, inactive:
O=C(c1cc(C(F)(F)F)cc(C(F)(F)F)c1)N1CCC2(CC1)CCN(c1ccncc1)CC2 31.9%

Target: Cytochrome P450 3A4 (Homo sapiens) (UniProt P08684)
Assay: qHTS Assay for Activators of Cytochrome P450 3A4 (AID 885); further: nearly all actives have a fitted effect of over 65% in size
Details: recombinant CYP3A4, Luciferin-PPXE luminescence, 60 min; series mostly up to 57.1 µM; activity change, positive = activation: at the top concentration
Method in brief: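 CYP3A4 activity: Luciferin-PPXE O-dealkylation, 25uM substrate, 200mM KPO4, RT throughout. Read-out is luciferase luminescence; higher values reflect activation.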

Activity change, positive = activation, inactive:
CN1CCN(c2ncncc2-c2ccccc2C(F)(F)F)CC1 -53.8%, O=c1c(-c2ccccc2)nc2cnc(N3CCNCC3)nc2n1-c1ccccc1 -50.1%, CN1CCN(c2ncnc3ccc(-c4ccccc4C#N)cc23)CC1 -71.3%, CN1CCN(c2ncc3nc(CCc4ccccc4)c(=O)n(Cc4ccc(F)cc4)c3n2)CC1 -69.2%, O=c1cnc2cnc(N3CCNCC3)nc2n1Cc1cccs1 -55.1%, COc1ccc(CNc2ncnc3ccc(-c4ccccc4OC)cc23)c(OC)c1 -94.3%, Clc1ccccc1-c1nc(N2CCNCC2)c2ccccc2n1 -76.3%, COCCn1c(=O)c(-c2cn(C)c3ccccc23)nc2cnc(N3CCNCC3)nc21 -93.3%, O=c1cnc2cnc(N3CCNCC3)nc2n1Cc1ccc(F)cc1 -67.4%, CN(C)c1ccc(-c2nccc(NCCN3CCOCC3)n2)cc1 -45.4%, COCCn1c(=O)c(-c2ccc(OC)cc2)nc2cnc(N3CCNCC3)nc21 -77.2%, O=C(Nc1cccc(F)c1)N1CCCC2(CCNCC2)C1 -62.5%, Cc1ccccc1-c1nc(N2CCN(C)CC2)c2ccccc2n1 -73.4%, O=C(c1ccco1)N1CCC[C@@]2(CCN(c3ccncc3)C2)C1 -97.1%

Tested on: not listed separately
Assay: Confirmation and Secondary Assay for Modulators of Hemoglobin Beta Chain Splicing at IVS2 654 locus (AID 910);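 further: HeLa cells stably carrying EGFP split by mutant beta-globin IVS2-654 intron; per-well total GFP intensity by laser scanning cytometry after 2-day treatment; % of control where 0% means no effect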
Details: HeLa EGFP-654 splicing reporter, GFP fluorescence, 48 h; series mostly up to 38.3 µM; activation (splicing correction): at the top concentration
Method in brief: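 Readout: per-well total peak green fluorescence (488 nm ex, 500–520 nm em) from objects 5–250 µm, reflecting correct splicing of an EGFP-654 reporter. Compounds were applied for 2 days at 37 °C to overnight-plated HeLa EGFP-654 cells; controls were DMSO and 500 nM IVS2-654 PNA.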

Activation (splicing correction), inactive:
CN1CCN(c2ncnc3ccc(-c4ccccc4C#N)cc23)CC1 2.08%, Clc1ccccc1-c1nc(N2CCNCC2)c2ccccc2n1 -0.216%, Cc1noc(C)c1-c1nc(N2CCNCC2)c2ccccc2n1 -0.961%, CN(C)c1ccc(-c2nccc(NCCN3CCOCC3)n2)cc1 2%

Tested on: not listed separately
Assay: qHTS Assay for Identification of Small Molecule Agonists for Hypoxia Response Element Signaling Pathway (AID 914; active means well fitted activation curve with a large enough effect in the signal ratio, with a control signal flat, not every such curve was filed as active; the % refers to the signal ratio; further: potency means the concentration at half of the fitted maximal effect; on activation: % of control where 0% means no effect)
Details: ME-180 (cervical carcinoma) HRE-bla reporter, beta-lactamase ratio, CoCl2, 17 h; activation: hits give high values
Method in brief: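 In Opti-MEM containing 0.5% dialyzed FBS and 10 mM HEPES, ME-180 HRE-bla cells received a compound titration and EC50 CoCl2. They were incubated 17 hours, then CCF4-loaded 2.5 hours at room temperature before ratio reading.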

Potency, active:
O=c1c(-c2ccccc2)nc2cnc(N3CCNCC3)nc2n1-c1ccccc1 3.16 µM, CN1CCN(c2ncc3nc(-c4ccccc4)c(=O)n(-c4ccccc4)c3n2)CC1 3.16 µM, COc1ccc(-n2c(=O)c(-c3ccccc3)nc3cnc(N4CCNCC4)nc32)cc1 3.16 µM

activation, inactive:
CN1CCN(c2ncc3nc(CCc4ccccc4)c(=O)n(Cc4ccc(F)cc4)c3n2)CC1 -6.17%

Tested on: not listed separately
Assay: Confirmation and Secondary Assay for Modulators of Hemoglobin Beta Chain Splicing at IVS2 705 locus (AID 930);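 further: HeLa cells stably expressing the EGFP-705 splicing reporter; GFP fluorescence per well restored by corrected splicing of the IVS2-705 intron in EGFP; % of control where 0% means no effect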
Details: HeLa EGFP-705 splicing reporter, GFP fluorescence, 48 h; series mostly up to 38.3 µM; activation: at the top concentration
Method in brief: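 Per-well GFP, captured at 1 x 8 µm resolution with 488 nm excitation, served as the read-out for HeLa EGFP-705 cells incubated 2 days with test compound versus DMSO.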

activation, inactive:
CN1CCN(c2ncnc3ccc(-c4ccccc4C#N)cc23)CC1 0.803%, Clc1ccccc1-c1nc(N2CCNCC2)c2ccccc2n1 -0.234%, Cc1noc(C)c1-c1nc(N2CCNCC2)c2ccccc2n1 -0.593%, CN(C)c1ccc(-c2nccc(NCCN3CCOCC3)n2)cc1 -0.611%

Tested on: not listed separately
Assay: qHTS Assay for Lipid Storage Modulators (AID 1519; calls by dose curve; further: on the % scale 0 is the no-effect control and ±100 the full control effect)
Details: Drosophila S3 cells, BODIPY lipid droplet/cell ratio, laser cytometry; at 57.5 µM (top of the series); cells loaded with oleic acid
Method in brief: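 Cells seeded at 5,000 per well were treated with compounds over a concentration series and loaded with oleic acid (400 uM, as added). Lipid droplet fluorescence (488 nm excitation, 500-530 nm channel) was read by laser-scanning cytometry and normalized to 20 uM Triacsin C.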

Activity change, negative = inhibition, inactive:
COCCn1c(=O)c(-c2ccc(Cl)cc2)nc2cnc(OCc3ccccc3)nc21 -8.74%, CN1CCN(c2ncncc2-c2ccccc2C(F)(F)F)CC1 6.69%, CN1CCN(c2ncnc3ccc(-c4ccccc4C#N)cc23)CC1 3.92%, N#CCCn1c(=O)c(-c2ccc(Cl)cc2)nc2cnc(OCc3ccccc3)nc21 5.27%, COc1ccc(Oc2ncc3nc(-c4cccs4)c(=O)n(CCC#N)c3n2)cc1 2.6%, Clc1ccccc1-c1nc(N2CCNCC2)c2ccccc2n1 3.77%, COCCn1c(=O)c(CCc2ccccc2)nc2cnc(N3CCN(C)CC3)nc21 5.96%, CN1CCN(c2ncc3nc(-c4cc(F)cc(F)c4)c(=O)n(-c4ccccc4)c3n2)CC1 2.22%, O=C(c1cc(C(F)(F)F)cc(C(F)(F)F)c1)N1CCC2(CC1)CCN(c1ccncc1)CC2 0.636%, O=c1cnc2cnc(N3CCNCC3)nc2n1Cc1ccc(F)cc1 7.02%, Cc1noc(C)c1-c1nc(N2CCNCC2)c2ccccc2n1 9.99%, CN(C)c1ccc(-c2nccc(NCCN3CCOCC3)n2)cc1 -20.5%, O=C(c1cc(C(F)(F)F)cc(C(F)(F)F)c1)N1CCC2(CC1)CCN(c1ccccn1)CC2 -8.11%, Cn1c(=O)c(CCc2ccccc2)nc2cnc(OCc3ccccc3)nc21 2.86%, COc1ccc(-c2nc3cnc(N4CCNCC4)nc3n(-c3ccccc3)c2=O)cc1 3%

— PubChem BioAssay (NCATS)
